Paper PMC5540273 (PLoS ONE, 2017)

Key:
Conditions in all cases: concentration: 1 μM,replicates: in singlicate; n = 1
WNK1 = tested on: WNK1
WNK2 = tested on: WNK2
WNK3 = tested on: WNK3
WNK4 = tested on: WNK4
YANK1 = tested on: T1, YANK1
T1 construct: gene STK32A

YANK2 = tested on: T2, YANK2
T2 construct: gene STK32B

YANK3 = tested on: T3, YANK3
T3 construct: gene STK32C

YES = tested on: T4, YES
T4 construct: gene YES1

YSK1 = tested on: T5, YSK1
T5 construct: gene STK25

YSK4 = tested on: T6, YSK4
T6 construct: gene MAP3K19

ZAK = tested on: ZAK
ZAP70 = tested on: ZAP70
p38-alpha = tested on: T7, p38-alpha
T7 construct: gene MAPK14

p38-beta = tested on: T8, p38-beta
T8 construct: gene MAPK11

p38-delta = tested on: p38-delta
p38-gamma = tested on: T9, p38-gamma
T9 construct: gene MAPK12
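Note: KINOMEscan kinase panel screen.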

Structure (SMILES)	%Inh (WNK1) [%]	%Inh (WNK2) [%]	%Inh (WNK3) [%]	%Inh (WNK4) [%]	%Inh (YANK1) [%]	%Inh (YANK2) [%]	%Inh (YANK3) [%]	%Inh (YES) [%]	%Inh (YSK1) [%]	%Inh (YSK4) [%]	%Inh (ZAK) [%]	%Inh (ZAP70) [%]	%Inh (p38-alpha) [%]	%Inh (p38-beta) [%]	%Inh (p38-delta) [%]	%Inh (p38-gamma) [%]
c1ccc(Oc2ccc(Nc3ccnc4ccc(-c5ccccn5)cc34)cc2)cc1 [GW407034]	20	25	20	51	12	0	30	55	0	7	53	0	0	4	19	0
Cl.Cl.NC[C@H](CC1CCCCC1)NC(=O)c1ccc(-c2ccnc3[nH]ccc23)s1 [GSK1581428]	0	0	0	7	68	43	35	5	0	99.7	0	0	0	0	7	13
Cl.Nc1n[nH]c2cc(-c3ccccn3)ccc12 [GSK2189892]	0	5	0	0	2	0	0	7	8	5	14	0	0	0	22	4
O=C(Nc1n[nH]c2cc(-c3ccco3)ccc12)C1CC1 [SB-737447]	0	0	0	0	0	0	0	0	0	96.2	0	0	0	0	3	26
Cc1ccc(CC(=O)N2CCc3cc(-c4cn(C)c5ncnc(N)c45)ccc32)cc1 [GSK2634758]	12	0	53	17	15	0	10	25	26	50	21	0	0	0	8	0
CS(=O)(=O)Nc1ccc(-c2ccnc3[nH]ccc23)cc1 [GSK993273]	13	14	9	0	12	0	20	8	51	96.5	13	0	0	0	48	41
COC(=O)c1cccc(NC(=O)NC2CCN(c3ccnc(Nc4cc(OC)c(OC)c(OC)c4)n3)C2)c1 (stereo not drawn) [GSK1379767]	0	24	49	39	12	0	0	0	16	0	3	17	37	0	22	0
COC(=O)Nc1nc2cc(Oc3ccc(NC(=O)Nc4cc(C(F)(F)F)ccc4Cl)cc3)ccc2[nH]1.Cl [GW697465]	8	11	49	48	0	0	13	29	4	84	98.4	0	83	45	48	0
COc1cc2c(Nc3ccc(NC(=O)c4ccccc4)cc3)ncnc2cc1OCCCN1CCOCC1 [GSK301329]	1	31	12	0	14	0	10	46	6	12	8	0	0	0	11	0
Cn1ccc2ncnc(Oc3ccc(NC(=O)Nc4ccnc(C(F)(F)F)c4)c(Cl)c3)c21	0	0	0	0	0	0	0	0	0	14	17	0	18	0	25	0
CC(C)S(=O)(=O)N1CCN(Cc2ccc3c(c2)nc(NC(=O)c2ccsc2)n3C[C@H](O)c2ccccc2)CC1 [GW635815]	3	0	18	0	1	0	5	86	0	90.6	1	0	6	4	47	0
O=C(Nc1cccc(C(F)(F)F)c1)c1cccc(Oc2ccc3nccn3n2)c1	16	0	26	15	0	0	30	0	0	77	35	15	0	0	0	27
